rTrxR1 inhibitor: qHTS Assay for Inhibitors of Mammalian Selenoprotein Thioredoxin Reductase 1 (TrxR1): qHTS; recombinant rTrxR1, NADPH fluorescence consumption, selenite substrate; Potency, µM (doses to about 114 µM), inactives show at the top dose activity change, negative = inhibition, actives largely listed as inhibitors; 1% of 390,000 active; AID 588453, 2011; also: potency is read from the fitted curve at half-maximal effect; nearly all actives have a fitted effect of over 65% in size
Target sequence (O89049 whole entry, looked up): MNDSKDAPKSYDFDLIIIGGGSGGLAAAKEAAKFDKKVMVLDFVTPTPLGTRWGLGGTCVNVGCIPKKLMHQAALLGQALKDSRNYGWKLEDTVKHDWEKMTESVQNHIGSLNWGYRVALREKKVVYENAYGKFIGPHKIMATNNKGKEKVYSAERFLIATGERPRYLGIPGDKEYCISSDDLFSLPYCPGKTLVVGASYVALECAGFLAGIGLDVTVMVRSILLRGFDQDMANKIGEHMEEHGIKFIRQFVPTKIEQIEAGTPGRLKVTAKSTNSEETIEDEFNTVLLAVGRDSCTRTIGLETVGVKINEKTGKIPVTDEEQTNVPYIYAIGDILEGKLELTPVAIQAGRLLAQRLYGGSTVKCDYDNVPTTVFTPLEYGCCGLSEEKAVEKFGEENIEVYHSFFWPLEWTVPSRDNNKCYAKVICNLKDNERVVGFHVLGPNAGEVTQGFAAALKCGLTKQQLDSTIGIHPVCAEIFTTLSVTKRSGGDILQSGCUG
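Rat TrxR1 (90 nM in the dispensed reagent) was pre-reduced with 400 uM NADPH for 5 min at room temperature, then incubated with compound for 15 min. After 400 uM selenite was added, NADPH fluorescence (Ex 340/Em 450 nm) was followed for 8 min.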
LDHA inh: qHTS assay for inhibitors of human lactate dehydrogenase | purified LDHA, NADH/diaphorase-resazurin fluorescence; stronger effect = lower value | activity change, % (values are at about 110 or 230 µM) | L-lactate dehydrogenase A chain (Homo sapiens), P00338 | 0.15% of 480,000 active | AID 1347041, 2019; in the data active = activity change below about -30%; inconclusive = mostly about -25% to -30%;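 also: plate controls were DMSO wells for no effect and wells without enzyme for full effect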
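LDH5 2 nM; NADH 0.06 mM, pyruvate 0.2 mM; 200 mM Tris pH 7.4, EDTA, Tween-20; 5 min RT. Detection: diaphorase 0.133 mg/mL + resazurin 37 µM, fluorescence ex540/em590 at 0 and 20 min; normalized to enzyme-free and DMSO wells.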
TrxR1 substrate: qHTS Assay for Substrates of Mammalian Selenoprotein Thioredoxin Reductase 1 (TrxR1): qHTS; Thioredoxin reductase 1, cytoplasmic (Rattus norvegicus), O89049; purified TrxR1 substrate turnover, NADPH consumption readout; Potency, µM (titrated, usually from 114 µM), for inactives: at the top dose activity change, negative = substrate turnover; 0.01% of 390,000 active; also: potency is read from the fitted curve at half-maximal effect; nearly all actives have a fitted effect of over 50% in size
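Rat TrxR1, dispensed at 90 nM, was prereduced with 400 uM NADPH (final) for 5 min at ~22 deg C, then incubated with compound 15 min before 400 uM selenite. A first-read NADPH fluorescence drop versus no-compound background flagged substrates.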
PI4K2A inh: qHTS for small molecular inhibitors of PI4K2A; activity change, negative = inhibition, % at 76.9 µM; 0.13% of 420,000 active; purified PI4K2A, ADP-Glo luminescence, 1 h; stronger effect = lower value; Phosphatidylinositol 4-kinase type 2-alpha (Homo sapiens), Q9BTU6; in the data active = activity change below about -50%; inconclusive = mostly about -30% to -49%;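 also: -100% = wells without enzyme as full effect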
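Compounds are screened against recombinant PI4K2A using PI as substrate and ATP, the latter dispensed at 300 microM. Reactions run one hour at ambient temperature before ADP-Glo detection; full inhibition defined by wells lacking enzyme.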
GALK inhibitor: qHTS Assay for Inhibitors of Human Galactokinase (GALK); Purified GALK, Kinase-Glo residual ATP luminescence; 0.007% of 270,000 active; Potency, µM (series often up to 57.5 µM), inactives show top-dose activity change, negative = inhibition, actives largely listed as inhibitors; also: potency is read from the fitted curve at half-maximal effect
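The enzyme phosphorylates galactose (100 uM) using ATP (35 uM); inhibition is detected as higher residual ATP, quantified by bioluminescence after 1 h reaction at room temperature, pH 8.0.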
a7 integrin act: qHTS for Activators of Integrin-Mediated Alleviation for Muscular Dystrophy; alpha7betagal myoblasts, beta-gal FDG fluorescence, 48 h; 0.064% of 350,000 active; Potency, µM (series often up to 38.3 µM), for the others: top-dose activation, actives largely listed as activators;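 also: potency is read from the fitted curve at half-maximal effect; 100% = response of the positive control SU9516; nearly all actives have a fitted effect of over 60% in size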
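Alpha7betagal+/- myoblasts (passage 13) were plated 16-24 hr, then exposed to compounds (1:260 dilution of DMSO stock) for 48 hours at 37C. After MPER lysis, β-galactosidase reporter activity was read as FDG fluorescence (ex 480/em 540) after 30 minutes.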
* hit, by the source's call; ? = inconclusive; . = not tested or not shown; ! = repeats disagree; [ ] = remark or other dose. Compounds with a hit are over-represented: about 1.1% of the library has one in this group of screens. Unless noted, calls follow the shape of the dose curve; as a rule, active = well fitted curve in the direction sought with a large enough effect; inconclusive = small, poorly fitted or top-dose-only effect, or another doubt; inactive = no such curve, though single readings can be large; an effect the other way counts as inactive or inconclusive. Unless noted, % is scaled to controls: 0 for no effect and ±100 for the full control effect.

SMILES	rTrxR1 inhibitor	LDHA inh	TrxR1 substrate	PI4K2A inh	GALK inhibitor	a7 integrin act
O=[N+]([O-])c1ccccc1C=C(c1ccccc1)c1ccccc1	.	6	.	.	.	.
CCNC(=O)CSc1nc(-c2ccc(F)cc2)cs1	-2%	0	0%	3	5%	5µM*
O=[N+]([O-])c1cc(Br)c(O)c(C=Nc2ccc(N3CCOCC3)cc2)c1	1%[57.1 µM]	31	1%[57.1 µM]	-6	3%	7%
CC(C)C(=O)N1CCC(c2nc(-c3ccc(S(=O)(=O)N4CCN(C)CC4)cc3)no2)CC1	1%	-2	1%	-2	13%	-16%
Cc1cc(Cl)n2c(nc3ccccc32)c1C#N	7.1µM*	-1	14%[57.1 µM]	-18	-11%	-65%
COc1ccc2c(c1)c(C(C(=O)O)N1CCN(Cc3ccccc3)CC1)cn2CCC(=O)O (stereo unspecified)	.	-8	.	.	.	.
O=S(=O)(CCSc1nc2ccccc2o1)c1nc2ccccc2s1	1.1µM*	1	3%[57.1 µM]	69	-4%	-57%
Cc1occc1C(=O)NCc1cccc(CNC(=O)c2ccoc2C)c1	8.9µM*	4	-4%	?	0%	3%
O=[N+]([O-])c1cc([N+](=O)[O-])c2oc(-c3ccccc3)c(Br)c2c1O	-5%	-68*	-5%	-2	?	17%
Cc1cccc(OCCSc2nc(N)cc(N)n2)c1	40µM*	-3	-15%	2	0%	-1%
Cc1ccccc1NC(=O)c1nc(S(=O)(=O)Cc2ccccc2F)ncc1Cl	3.5µM*	-11	19%	.	.	.
CNc1ccc(C(=O)Oc2cc(O/N=[N+](\[O-])N(C)C)c([N+](=O)[O-])cc2[N+](=O)[O-])cc1	25µM*	.	-25%	.	.	.
Cc1ccc(NC(=O)CCc2ncc(-c3ccccc3)o2)c(O)c1	.	17	.	.	.	.
CCCn1c(CSc2nnc(C3CC3)n2C2CC2)nc2cc(S(=O)(=O)N(C)C)ccc21	.	2	.	.	.	.
CCC(=O)Nc1nnc(S(=O)(=O)N(C)Cc2ccco2)s1	?	-5	-5%	-3	5%	-4%
O=C(CCNc1cccc(Cl)c1)c1cccs1	10µM*	17	6%	1	-2%	-19%
Cc1nc(N2CCCC2)cc(N2CCN(C(=O)c3ccc(C(F)(F)F)cc3)CC2)n1	.	1	.	.	.	.
CCCN1C(=O)S/C(=C\c2ccc(N3CCOCC3)o2)C1=O	7.9µM*	33	-6%[57.1 µM]	-12	8%	-73%
COc1cccc(-c2cc(C(=O)N3CCN(C(=O)c4ccco4)CC3)on2)c1	79µM*	1	5%	1	-4%	-52%
COCCCn1c2nc3ccccc3nc2c2c(=O)n(Cc3ccc(Cl)cc3)cnc21	12%	0	19%	4	12%	1%
CCOC(=O)CNCCC(=O)c1ccc(Br)cc1	0.28µM*	-6	-3%	22	.	-27%
COc1ccc(C(=O)NCC2COc3ccccc3O2)cc1OC (stereo unspecified)	.	-4	.	.	.	.
Cc1nn2c(-c3ccco3)nnc2c2ccccc12	79µM*	0	-9%	3	-3%	1%
Cc1noc(/C=C\c2ccc(S(=O)(=O)N3CCN(C4CCCCC4)CC3)cc2)c1NC(=O)C1CC1	.	0	.	.	.	.
COc1cccc(C2C(C(=O)/C=C/c3ccco3)=C(O)C(=O)N2CCN2CCOCC2)c1 (stereo unspecified)	10µM*	4	-3%	-7	7%	-3%
SMILES	rTrxR1 inhibitor	LDHA inh	TrxR1 substrate	PI4K2A inh	GALK inhibitor	a7 integrin act
CCCCCCn1nc(C(=O)Nc2ccc(OC)c(NC(C)=O)c2)c2ccccc2c1=O	.	-1	.	.	.	.
COc1ccc(OC)c(NC(=O)c2cccc3c2C(=O)N(C2CCCCC2)C3)c1	22µM*!	-3	7%	3	-4%	-25%
O=C(c1cccs1)N1CCN(Cc2ccccc2)CC1	-2%[57.1 µM]	-9	7%[57.1 µM]	-1	2%	2%
Cc1ccc(S(=O)(=O)N(CC(=O)NC2CC3CCC2C3)c2ccccc2)cc1 (stereo unspecified)	.	-43*	.	-2	.	8%
COc1ccc2cc3c(N)c(C(=O)NCc4ccco4)sc3nc2c1	-12%	1	-1%	-57*	-3%	-20%
CCCn1ccnc1SCC(=O)Nc1sc2c(c1C#N)CCCC2	.	10	.	.	.	.
COc1ccc(C2C(C(=O)/C=C/c3ccco3)=C(O)C(=O)N2CCN2CCOCC2)cc1 (stereo unspecified)	-83%	12	-2%[57.1 µM]	-2	-2%	19%
CCc1cccc2c(C=O)c[nH]c12	.	4	.	.	.	.
Cc1ccccc1-c1nc(C#N)c(NCc2ccccc2Cl)o1	.	-4	.	.	.	.
CCCCC1=CC2=C(c3ccco3)C(=O)C(C)(OC(=O)c3ccc(OC)cc3)C(=O)C2=CN1CCOC (stereo unspecified)	?	-8	-9%	-3	3%	11%
COc1ccc(C(C)=O)cc1CSc1nc2cc(C(=O)O)ccc2c(=O)n1Cc1ccccc1	28µM*	-3	-3%	-1	1%	15%
CCCCCCCC1C(C#N)=C(N)SC(N)=C1C#N	.	-6	.	.	.	.
O=C(c1cccc(Cl)c1)N1CCN(Cc2ccncc2)CC1	-28%	-31*	-6%	10	0%	0%
CCNC1=C(Cl)C(=O)c2ccccc2C1=O	-13%	7	-4%	-13	3%	-56%
CN(C)c1cccc(C(=O)NNC(=O)c2ccc(CSc3ccc(Cl)cc3)cc2)c1	.	3	.	.	.	.
Cc1cccc(NCCC(=O)c2ccc(Br)cc2)c1	25µM*	3	-3%	7	-2%	-38%
O=C(Nc1cccc(-c2nnnn2C2CC2)c1)C1CCCC1	.	1	.	.	.	.
C#CCOCCOCCOCCNc1nc(N2CCN(C(=O)[C@H](CCCCN)n3cc([C@@H](N)CC(C)C)nn3)CC2)nc(N2CCN(C(=O)[C@H](Cc3cc4ccccc4[nH]3)n3cc([C@@H](N)CC(C)C)nn3)CC2)n1	.	.	.	-10	.	.
CCCS(=O)(=O)c1c(S(=O)(=O)CCC)c2ccccn2c1C(=O)OC	40µM*	-3	12%	-5	2%	34%[7.66 µM]
